# In PubChem BioAssay AID1159580 (chemical genetic matrix, 2015):
# About 2,000 (36%) of roughly 5,500 compounds were called active. Roughly 18% stayed inconclusive and do not appear here. No stated cut-off is given here; in the data, active means normalized growth mostly below about 0.91 (no sharp cut-off); inconclusive means no clear call, values can overlap the other calls; inactive means mostly above about 0.92. The list shows a part of the results.
# Assay: chemical genetic growth profiling, strain panel (AID 1159580);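 further: tested at 20 µM; growth read once vehicle control cultures reached saturation at 30 °C; 1 = growth at the plate median or of vehicle wells; lower values mean less growth of the strain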
# Details: growth OD
smiles,measurement,setting,value
CC1=C2C(=CO[C@H](C)[C@H]2C)C(=O)C(C(=O)O)=C1O,normalized growth,"S. cerevisiae deletion strains, locus YJR066W, strain TOR1, hits give low values",0.799 (active)
same,normalized growth,"S. cerevisiae deletion strains, locus YKL009W, strain mrt4, hits give low values",0.936 (inactive)
same,normalized growth,"S. cerevisiae deletion strains, locus YKL068W, hits give low values",0.972 (inactive)
same,normalized growth,"S. cerevisiae deletion strains, locus YKL085W, strain MDH1 (second series), hits give low values",0.943 (inactive)
same,normalized growth,"S. cerevisiae deletion strains, locus YKL085W, strain MDH1, hits give low values",0.943 (inactive)
same,normalized growth,"S. cerevisiae deletion strains, locus YKL160W, strain elf1, hits give low values",0.95 (inactive)
same,normalized growth,"S. cerevisiae deletion strains, locus YKL190W, strain CNB1, hits give low values",0.979 (inactive)
same,normalized growth,"S. cerevisiae deletion strains, locus YKR001C, strain vps1, hits give low values",1 (inactive)
same,normalized growth,"S. cerevisiae deletion strains, locus YKR026C, strain gcn3, hits give low values",0.979 (inactive)
same,normalized growth,"S. cerevisiae deletion strains, locus YKR091W, strain srl3, hits give low values",0.986 (inactive)
same,normalized growth,"S. cerevisiae deletion strains, locus YLL001W, strain dnm1, hits give low values",1 (inactive)
same,normalized growth,"S. cerevisiae deletion strains, locus YLL026W, hits give low values",0.976 (inactive)
same,normalized growth,"S. cerevisiae deletion strains, locus YLL041C, strain sdh2, hits give low values",0.98 (inactive)
same,normalized growth,"S. cerevisiae deletion strains, locus YLR027C, strain aat2, hits give low values",0.981 (inactive)
same,normalized growth,"S. cerevisiae deletion strains, locus YLR039C, strain RIC1, hits give low values",0.92 (inactive)
same,normalized growth,"S. cerevisiae deletion strains, locus YLR058C, strain SHM2, hits give low values",0.985 (inactive)
same,normalized growth,"S. cerevisiae deletion strains, locus YLR102C, strain apc9, hits give low values",0.979 (inactive)
same,normalized growth,"S. cerevisiae deletion strains, locus YLR113W, strain HOG1, hits give low values",0.709 (active)
same,normalized growth,"S. cerevisiae deletion strains, locus YLR221C, strain rsa3, hits give low values",0.971 (inactive)
same,normalized growth,"S. cerevisiae deletion strains, locus YLR258W, strain gsy2, hits give low values",0.96 (inactive)
same,normalized growth,"S. cerevisiae deletion strains, locus YLR262C, strain YPT6 (second series), hits give low values",0.891 (inactive)
same,normalized growth,"S. cerevisiae deletion strains, locus YLR262C, strain YPT6, hits give low values",0.918 (inactive)
same,normalized growth,"S. cerevisiae deletion strains, locus YLR268W, strain sec22, hits give low values",0.974 (inactive)
same,normalized growth,"S. cerevisiae deletion strains, locus YLR320W, strain mms22, hits give low values",0.94 (inactive)
same,normalized growth,"S. cerevisiae deletion strains, locus YLR330W, strain CHS5, hits give low values",0.98 (inactive)
same,normalized growth,"S. cerevisiae deletion strains, locus YLR342W, strain FKS1 (second series), hits give low values",0.931 (inactive)
same,normalized growth,"S. cerevisiae deletion strains, locus YLR342W, strain FKS1, hits give low values",0.954 (inactive)
same,normalized growth,"S. cerevisiae deletion strains, locus YLR357W, strain rsc2, hits give low values",1.01 (inactive)
same,normalized growth,"S. cerevisiae deletion strains, locus YLR370C, strain arc18, hits give low values",0.972 (inactive)
same,normalized growth,"S. cerevisiae deletion strains, locus YLR371W, strain rom2, hits give low values",1.01 (inactive)
same,normalized growth,"S. cerevisiae deletion strains, locus YLR384C, strain iki3, hits give low values",0.979 (inactive)
same,normalized growth,"S. cerevisiae deletion strains, locus YLR418C, strain cdc73, hits give low values",0.95 (inactive)
same,normalized growth,"S. cerevisiae deletion strains, locus YML016C, strain PPZ1, hits give low values",0.976 (inactive)
same,normalized growth,"S. cerevisiae deletion strains, locus YML032C, strain rad52, hits give low values",0.984 (inactive)
same,normalized growth,"S. cerevisiae deletion strains, locus YML120C, strain ndi1, hits give low values",0.975 (inactive)
same,normalized growth,"S. cerevisiae deletion strains, locus YML124C, strain tub3, hits give low values",0.964 (inactive)
same,normalized growth,"S. cerevisiae deletion strains, locus YMR058W, strain fet3, hits give low values",1 (inactive)
same,normalized growth,"S. cerevisiae deletion strains, locus YMR078C, strain ctf18, hits give low values",0.984 (inactive)
same,normalized growth,"S. cerevisiae deletion strains, locus YMR125W, strain sto1, hits give low values",0.996 (inactive)
same,normalized growth,"S. cerevisiae deletion strains, locus YMR129W, hits give low values",0.973 (inactive)
same,normalized growth,"S. cerevisiae deletion strains, locus YMR205C, strain PFK2, hits give low values",0.937 (inactive)
same,normalized growth,"S. cerevisiae deletion strains, locus YMR223W, strain ubp8, hits give low values",0.997 (inactive)
same,normalized growth,"S. cerevisiae deletion strains, locus YMR231W, strain pep5, hits give low values",0.981 (inactive)
same,normalized growth,"S. cerevisiae deletion strains, locus YMR307W, strain GAS1, hits give low values",0.85 (inactive)
same,normalized growth,"S. cerevisiae deletion strains, locus YNL067W, strain RPL9B, hits give low values",0.997 (inactive)
same,normalized growth,"S. cerevisiae deletion strains, locus YNL071W, strain lat1, hits give low values",0.981 (inactive)
same,normalized growth,"S. cerevisiae deletion strains, locus YNL128W, strain TEP1, hits give low values",1.01 (inactive)
same,normalized growth,"S. cerevisiae deletion strains, locus YNL153C, strain GIM3, hits give low values",0.988 (inactive)
same,normalized growth,"S. cerevisiae deletion strains, locus YNL183C, strain NPR1, hits give low values",0.82 (active)
same,normalized growth,"S. cerevisiae deletion strains, locus YNL209W, strain ssb2, hits give low values",0.977 (inactive)
same,normalized growth,"S. cerevisiae deletion strains, locus YNL233W, strain BNI4, hits give low values",1 (inactive)
same,normalized growth,"S. cerevisiae deletion strains, locus YNL248C, strain rpa49, hits give low values",1.01 (inactive)
same,normalized growth,"S. cerevisiae deletion strains, locus YNL250W, strain rad50, hits give low values",0.979 (inactive)
same,normalized growth,"S. cerevisiae deletion strains, locus YNL271C, strain bni1, hits give low values",0.978 (inactive)
same,normalized growth,"S. cerevisiae deletion strains, locus YNL298W, strain CLA4, hits give low values",0.956 (inactive)
same,normalized growth,"S. cerevisiae deletion strains, locus YNL307C, strain MCK1, hits give low values",0.985 (inactive)
same,normalized growth,"S. cerevisiae deletion strains, locus YNL322C, strain KRE1 (second series), hits give low values",0.965 (inactive)
same,normalized growth,"S. cerevisiae deletion strains, locus YNL322C, strain KRE1, hits give low values",0.968 (inactive)
same,normalized growth,"S. cerevisiae deletion strains, locus YNR049C, strain mso1, hits give low values",0.988 (inactive)
same,normalized growth,"S. cerevisiae deletion strains, locus YNR052C, strain pop2, hits give low values",0.997 (inactive)
same,normalized growth,"S. cerevisiae deletion strains, locus YOL012C, strain htz1",1.44 (inactive)
same,normalized growth,"S. cerevisiae deletion strains, locus YOL147C, strain pex11, hits give low values",0.977 (inactive)
same,normalized growth,"S. cerevisiae deletion strains, locus YOR001W, strain rrp6, hits give low values",0.972 (inactive)
same,normalized growth,"S. cerevisiae deletion strains, locus YOR061W, strain CKA2, hits give low values",0.983 (inactive)
same,normalized growth,"S. cerevisiae deletion strains, locus YOR069W, strain VPS5, hits give low values",0.973 (inactive)
same,normalized growth,"S. cerevisiae deletion strains, locus YOR070C, strain gyp1, hits give low values",0.974 (inactive)
same,normalized growth,"S. cerevisiae deletion strains, locus YOR080W, strain dia2, hits give low values",0.972 (inactive)
same,normalized growth,"S. cerevisiae deletion strains, locus YOR083W, strain WHI5, hits give low values",1 (inactive)
same,normalized growth,"S. cerevisiae deletion strains, locus YOR106W, strain vam3, hits give low values",1 (inactive)
same,normalized growth,"S. cerevisiae deletion strains, locus YOR136W, strain idh2, hits give low values",0.985 (inactive)
same,normalized growth,"S. cerevisiae deletion strains, locus YOR144C, strain elg1, hits give low values",0.981 (inactive)
same,normalized growth,"S. cerevisiae deletion strains, locus YOR184W, strain ser1, hits give low values",0.989 (inactive)
same,normalized growth,"S. cerevisiae deletion strains, locus YOR231W, strain MKK1, hits give low values",0.809 (active)
same,normalized growth,"S. cerevisiae deletion strains, locus YOR265W, strain rbl2, hits give low values",0.967 (inactive)
same,normalized growth,"S. cerevisiae deletion strains, locus YOR270C, strain vph1, hits give low values",1 (inactive)
same,normalized growth,"S. cerevisiae deletion strains, locus YOR290C, strain snf2, hits give low values",0.969 (inactive)
same,normalized growth,"S. cerevisiae deletion strains, locus YOR316C, strain cot1, hits give low values",0.972 (inactive)
same,normalized growth,"S. cerevisiae deletion strains, locus YPL051W, strain arl3, hits give low values",0.967 (inactive)
same,normalized growth,"S. cerevisiae deletion strains, locus YPL078C, strain atp4, hits give low values",0.993 (inactive)
same,normalized growth,"S. cerevisiae deletion strains, locus YPL106C, strain sse1, hits give low values",0.933 (inactive)
same,normalized growth,"S. cerevisiae deletion strains, locus YPL240C, strain hsp82, hits give low values",0.978 (inactive)
same,normalized growth,"S. cerevisiae deletion strains, locus YPL241C, strain CIN2, hits give low values",0.971 (inactive)
same,normalized growth,"S. cerevisiae deletion strains, locus YPL256C, strain CLN2, hits give low values",0.838 (inactive)
same,normalized growth,"S. cerevisiae deletion strains, locus YPR119W, strain clb2, hits give low values",0.965 (inactive)
same,normalized growth,"S. cerevisiae deletion strains, locus YPR141C, strain kar3, hits give low values",0.957 (inactive)
same,normalized growth,"S. cerevisiae deletion strains, locus YPR163C, strain tif3, hits give low values",1.01 (inactive)
same,normalized growth,"S. cerevisiae deletion strains, locus YPR167C, strain met16, hits give low values",0.987 (inactive)
same,normalized growth,"S. cerevisiae deletion strains, strain wtn01, hits give low values",0.956 (inactive)
same,normalized growth,"S. cerevisiae strains, strain wild type, hits give low values",0.974 (inactive)
